According to PubChem BioAssay (EPA / NIEHS):
“And” between values parts separate entries of the source, which are not always exact repeats. Equal values may be shown once. The source made the active and inactive calls. The calls were made as follows: active = hit-call score of the fitted dose curve at least 0.9, where 1 is the maximum; inactive = score below 0.9.

Tests used:
[1] = biological target: Transcription factor E2F1 (Homo sapiens) (UniProt Q01094); assay: ATG_E2F_CIS: Attagene CIS-FACTORIAL HepG2 Assay for human E2F Transcription Factor 1 (AID 2282935); conditions: HepG2 Attagene cis-reporter, E2F reporter RNA transcripts; actives raise or lower the signal
How it was run: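 Gain or loss of reporter transcript, fitted against DMSO, reflects E2F1-driven transcription. Transiently transfected HepG2 dosed 24 h before RNA isolation. Quantified by fluorescent RT-PCR products separated by capillary electrophoresis.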

[2] = ATG_E_Box_CIS: Attagene CIS-FACTORIAL HepG2 Assay for human Enhancer Box (E-box) (AID 2282936); conditions: HepG2 E-box cis-reporter transcription, actives raise or lower the signal
How it was run: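 E-box-driven reporter transcripts measured in transiently transfected HepG2 after 24 h exposure: RNA reverse-transcribed, PCR-amplified, fluorescently labelled, digested and resolved by capillary electrophoresis. Gain or loss relative to DMSO.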

[3] = ATG_EGR_CIS: Attagene CIS-FACTORIAL HepG2 Assay for human Early Growth Response 1 (EGR1) (AID 2282938); conditions: HepG2 Attagene CIS-FACTORIAL EGR reporter mRNA; actives raise or lower the signal
How it was run: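 After a 24 h treatment of transiently transfected HepG2 cells, total RNA was reverse-transcribed and reporter sequences PCR-amplified, labelled and run on capillary electrophoresis. Reporters sit under cis-regulatory promoters sensing endogenous factors.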

[4] = ATG_M_19_CIS: Attagene CIS-FACTORIAL HepG2 Assay for M19 Transcription Factor (Internal Marker) (AID 2282939); conditions: HepG2 Attagene CIS-FACTORIAL M19 internal marker reporter; actives raise or lower the signal
How it was run: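 Transfect HepG2 with MRTU reporter library → dose chemical, 24 h → isolate total RNA, reverse-transcribe with oligo(dT) → PCR, 6-FAM label, HpaI cut (2 h, 37 C) → capillary electrophoresis. Bidirectional fit vs DMSO.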

[5] = ATG_ERE_CIS: Attagene CIS-FACTORIAL HepG2 Assay for Estrogen Response Element (ERE) (AID 2282940); conditions: HepG2 ERE cis-reporter, Attagene RNA transcript; actives raise or lower the signal
How it was run: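 Transient MRTU transfection of human HepG2; cis-element promoters; 24 h dosing; total RNA → RT (oligo dT) → PCR → 6-FAM primer extension → HpaI digest → CE fluorescence. Bidirectional fit, DMSO baseline.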

[6] = ATG_Ets_CIS: Attagene CIS-FACTORIAL HepG2 Assay for human Erythroblast Transformation Specific (ETS) (AID 2282941); conditions: HepG2 ETS cis-reporter transcription, actives raise or lower the signal
How it was run: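 Cis-regulated reporter mRNA induction in HepG2 (transient transfection), 24 h exposure, RT-PCR plus capillary electrophoresis detection; DMSO serves as negative control and baseline.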

[7] = biological target: Hepatocyte nuclear factor 3-beta (Homo sapiens) (UniProt Q9Y261); assay: ATG_FoxA2_CIS: Attagene CIS-FACTORIAL HepG2 Assay for human Forkhead box A2 (FOXA2) (AID 2282942); conditions: HepG2 cis-reporter transcription factor activity, 24 h; actives raise or lower the signal
How it was run: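 24 h dosing of HepG2 bearing cis-reporter constructs; mRNA readout by RT-PCR/CE fluorescence; bidirectional fit, DMSO baseline.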

[8] = ATG_FoxO_CIS: Attagene CIS-FACTORIAL HepG2 Assay for human Forkhead box O (FoxO) (AID 2282943); conditions: HepG2 Attagene cis-reporter, FoxO element, mRNA; actives raise or lower the signal
How it was run: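 Endogenous transcription factor activity read from multiplexed cis-promoter reporter transcripts in transiently transfected HepG2, 24 h after dosing. Reporter RNA measured via RT-PCR plus capillary electrophoresis of FAM-labeled products; gain or loss relative to DMSO.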

[9] = ATG_GATA_CIS: Attagene CIS-FACTORIAL HepG2 Assay for human GATA Binding Protein (AID 2282944); conditions: HepG2 GATA cis-element reporter, Attagene multiplex mRNA; actives raise or lower the signal
How it was run: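 Transient MRTU transfection, HepG2, 24 h compound exposure. Total RNA → oligo(dT) RT → PCR → 6-FAM primer extension → HpaI cut → CE. Bidirectional fit vs DMSO.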

[10] = ATG_GLI_CIS: Attagene CIS-FACTORIAL HepG2 Assay for human Zinc Finger Protein GLI1 (AID 2282945); conditions: HepG2, Attagene cis-factorial reporter mRNA, GLI element; actives raise or lower the signal
How it was run: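 Bidirectional curve fits relative to DMSO, using reporter mRNA levels from RT-PCR plus capillary electrophoresis. Cells were HepG2 transiently carrying cis-regulated reporter constructs, harvested 24 h after dosing.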

[11] = biological target: Bile acid receptor (Homo sapiens) (UniProt Q96RI1); assay: ATG_IR1_CIS: Attagene CIS-FACTORIAL HepG2 Assay for human Nuclear Receptor Subfamily 1 Group H Member 4 (NR1H4), IR1 submotif (AID 2282946); conditions: IR1 reporter transcription, actives raise or lower the signal
How it was run: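 HepG2 cells transiently transfected with multiplexed cis-element reporter units read endogenous transcription factor activity. After 24 h compound exposure, reporter mRNA was quantified by RT-PCR, fluorescent labelling, HpaI digestion and capillary electrophoresis; bidirectional fitting versus DMSO baseline.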

[12] = ATG_GRE_CIS: Attagene CIS-FACTORIAL HepG2 Assay for human Glucocorticoid Response Elements (GRE) (AID 2282947); conditions: HepG2 GRE cis-reporter, Attagene multiplex mRNA; actives raise or lower the signal
How it was run: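 Reporter transcripts read by RT-PCR with capillary electrophoresis fluorescence after a 24 h chemical exposure of HepG2 cells transiently transfected with multiple cis-element reporter units. Gain or loss fitted against DMSO.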

[13] = ATG_ISRE_CIS: Attagene CIS-FACTORIAL HepG2 Assay for human Interferon Regulatory Factor 1 (IRF1) binding to an Interferon-Stimulated Response Element (ISRE) (AID 2282948); conditions: HepG2 ISRE cis-reporter (Attagene), mRNA transcription readout; actives raise or lower the signal
How it was run: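 Multiplexed mRNA reporter readout in human liver HepG2 cells: cis-element-driven reporters transfected, compound added for 24 h, transcripts amplified, fluorescently labelled and sized by capillary electrophoresis; curve fitting bidirectional against DMSO.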

[14] = ATG_M_32_CIS: Attagene CIS-FACTORIAL HepG2 Assay for M32 Transcription Factor (Internal Marker) (AID 2282949); conditions: HepG2 Attagene cis-factorial M32 reporter, mRNA; actives raise or lower the signal;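 also: background control marker of the multiplexed CIS panel rather than a real target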
How it was run: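 HepG2 transfectants (cis-regulated reporter transcription units) dosed 24 h. Reporter mRNA by RT-PCR plus CE, analysed as gain or loss relative to DMSO.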

[15] = ATG_M_06_CIS: Attagene CIS-FACTORIAL HepG2 Assay for M06 Transcription Factor (Internal Marker) (AID 2282950); conditions: HepG2 Attagene CIS-FACTORIAL M06 internal marker reporter; actives raise or lower the signal
How it was run: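 Read-out is fluorescence of labelled reporter cDNA fragments resolved by capillary electrophoresis after RT-PCR. Cells: HepG2 carrying transfected cis-promoter reporter units, treated 24 h. Gain or loss of signal fitted relative to DMSO.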

[16] = biological target: Hypoxia-inducible factor 1-alpha (Homo sapiens) (UniProt Q16665); assay: ATG_HIF1a_CIS: Attagene CIS-FACTORIAL HepG2 Assay for human Hypoxia Inducible Factor 1 (HIF1A) (AID 2282951); conditions: HepG2 Attagene cis-factorial HIF1a reporter transcription; actives raise or lower the signal
How it was run: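 After 24 h chemical exposure of reporter-transfected HepG2 cells, reporter cDNA was PCR-amplified, labelled by 6-FAM primer extension (2 min 95 C, 20 s 68 C, 10 min 72 C), HpaI-cut (2 h, 37 C) and analysed by CE.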

[17] = biological target: Hepatocyte nuclear factor 6 (Homo sapiens) (UniProt Q9UBC0); assay: ATG_HNF6_CIS: Attagene CIS-FACTORIAL HepG2 Assay for human Hepatocyte Nuclear Factor 6 (HNF6) (AID 2282952); conditions: HepG2 Attagene cis-factorial HNF6 reporter transcription; actives raise or lower the signal
How it was run: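 Using cis-element reporters in HepG2 liver cells, the assay tracks endogenous factor-driven transcription 24 h post-dosing. Signal comes from 6-FAM-labelled, HpaI-digested RT-PCR fragments, with gain or loss scored against DMSO.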

[18] = ATG_MRE_CIS: Attagene CIS-FACTORIAL HepG2 Assay for human Metal Responsive Element (MRE) (AID 2282954); conditions: HepG2 MRE cis-reporter transcription, Attagene multiplex; actives raise or lower the signal
How it was run: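 Endogenous MRE-dependent transcription read as reporter mRNA in transiently transfected human HepG2 cells at 24 h. RNA reverse-transcribed, PCR-amplified, labelled and resolved by capillary electrophoresis; gain or loss relative to DMSO.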

[19] = ATG_M_61_CIS: Attagene CIS-FACTORIAL HepG2 Assay for M61 Transcription Factor (Internal Marker) (AID 2282937); conditions: HepG2 Attagene CIS-FACTORIAL M61 internal marker reporter; actives raise or lower the signal
How it was run: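 Transfect HepG2 with MRTUs; dose 24 h; isolate RNA; reverse-transcribe with DNase I treatment; PCR-amplify, FAM-label and cut with HpaI for 2 h at 37 C; resolve by CE. Bidirectional fitting against DMSO.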

[20] = biological target: Heat shock factor protein 1 (Homo sapiens) (UniProt Q00613); assay: ATG_HSE_CIS: Attagene CIS-FACTORIAL HepG2 Assay for human Heat Shock Transcription Factor 1 (HSE) (AID 2282953); conditions: HepG2 HSE cis-reporter, Attagene RNA transcription; actives raise or lower the signal
How it was run: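 HepG2, transient MRTU transfection, cis-promoter reporters (endogenous TF activity). 24 h compound. RNA → oligo(dT) RT → PCR → 6-FAM primer extension → HpaI cut → CE. Bidirectional fit vs DMSO.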

Measured: AC50

Chain of Heat shock factor protein 1 (Homo sapiens) (Q00613 whole entry, looked up): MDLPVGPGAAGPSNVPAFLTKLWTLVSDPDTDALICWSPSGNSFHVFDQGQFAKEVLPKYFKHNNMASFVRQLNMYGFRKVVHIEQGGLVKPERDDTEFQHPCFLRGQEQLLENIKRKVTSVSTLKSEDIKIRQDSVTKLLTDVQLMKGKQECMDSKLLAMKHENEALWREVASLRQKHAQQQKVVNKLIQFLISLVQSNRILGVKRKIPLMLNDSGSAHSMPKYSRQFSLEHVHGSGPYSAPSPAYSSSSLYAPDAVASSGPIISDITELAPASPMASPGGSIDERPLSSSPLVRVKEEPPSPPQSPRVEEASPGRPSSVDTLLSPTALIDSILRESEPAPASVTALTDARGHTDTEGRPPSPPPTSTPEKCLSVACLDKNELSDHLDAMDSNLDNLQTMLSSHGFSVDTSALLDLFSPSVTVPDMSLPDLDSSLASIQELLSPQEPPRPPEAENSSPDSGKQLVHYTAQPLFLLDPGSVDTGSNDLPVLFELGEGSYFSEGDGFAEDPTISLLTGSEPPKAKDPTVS
Chain of Hepatocyte nuclear factor 6 (Homo sapiens) (Q9UBC0 whole entry, looked up, the tested form may be a part): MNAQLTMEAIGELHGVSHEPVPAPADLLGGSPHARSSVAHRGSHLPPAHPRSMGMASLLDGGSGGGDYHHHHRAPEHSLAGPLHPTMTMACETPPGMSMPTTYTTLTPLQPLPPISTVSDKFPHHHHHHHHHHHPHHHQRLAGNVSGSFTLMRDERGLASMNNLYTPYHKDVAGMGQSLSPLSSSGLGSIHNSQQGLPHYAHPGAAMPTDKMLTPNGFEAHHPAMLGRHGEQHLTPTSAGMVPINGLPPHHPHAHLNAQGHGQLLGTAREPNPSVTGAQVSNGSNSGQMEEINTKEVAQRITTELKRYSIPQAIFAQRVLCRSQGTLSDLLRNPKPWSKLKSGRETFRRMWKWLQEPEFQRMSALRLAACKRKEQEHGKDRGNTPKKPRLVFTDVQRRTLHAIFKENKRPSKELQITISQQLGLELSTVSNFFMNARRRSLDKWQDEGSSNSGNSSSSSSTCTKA
Chain of Bile acid receptor (Homo sapiens) (Q96RI1 whole entry, looked up): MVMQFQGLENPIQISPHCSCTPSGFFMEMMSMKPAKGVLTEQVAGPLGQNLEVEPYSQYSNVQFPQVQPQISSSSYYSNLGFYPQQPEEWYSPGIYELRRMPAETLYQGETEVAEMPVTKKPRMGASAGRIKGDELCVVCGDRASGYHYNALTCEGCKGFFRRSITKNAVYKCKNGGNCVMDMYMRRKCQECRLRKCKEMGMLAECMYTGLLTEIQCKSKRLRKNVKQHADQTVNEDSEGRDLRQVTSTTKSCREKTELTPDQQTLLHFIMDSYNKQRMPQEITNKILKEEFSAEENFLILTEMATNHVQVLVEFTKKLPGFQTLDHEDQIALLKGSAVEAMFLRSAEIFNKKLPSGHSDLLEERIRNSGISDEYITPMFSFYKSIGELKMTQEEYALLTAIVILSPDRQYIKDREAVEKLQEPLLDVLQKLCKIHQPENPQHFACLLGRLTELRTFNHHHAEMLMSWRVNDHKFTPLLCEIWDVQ
Chain of Hepatocyte nuclear factor 3-beta (Homo sapiens) (Q9Y261 whole entry, looked up): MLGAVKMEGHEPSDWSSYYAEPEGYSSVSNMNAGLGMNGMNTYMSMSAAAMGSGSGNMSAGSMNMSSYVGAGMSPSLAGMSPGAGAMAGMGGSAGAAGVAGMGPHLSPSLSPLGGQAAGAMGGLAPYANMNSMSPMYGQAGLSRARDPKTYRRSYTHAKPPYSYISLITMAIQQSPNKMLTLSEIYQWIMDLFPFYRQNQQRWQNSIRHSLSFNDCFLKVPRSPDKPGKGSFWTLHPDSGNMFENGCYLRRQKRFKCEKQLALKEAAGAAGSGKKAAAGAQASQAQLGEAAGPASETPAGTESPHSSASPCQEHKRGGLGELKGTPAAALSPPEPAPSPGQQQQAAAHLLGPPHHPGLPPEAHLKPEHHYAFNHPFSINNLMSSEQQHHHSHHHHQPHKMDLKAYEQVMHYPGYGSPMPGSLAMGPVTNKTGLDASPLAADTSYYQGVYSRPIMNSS
Chain of Hypoxia-inducible factor 1-alpha (Homo sapiens) (Q16665 whole entry, looked up): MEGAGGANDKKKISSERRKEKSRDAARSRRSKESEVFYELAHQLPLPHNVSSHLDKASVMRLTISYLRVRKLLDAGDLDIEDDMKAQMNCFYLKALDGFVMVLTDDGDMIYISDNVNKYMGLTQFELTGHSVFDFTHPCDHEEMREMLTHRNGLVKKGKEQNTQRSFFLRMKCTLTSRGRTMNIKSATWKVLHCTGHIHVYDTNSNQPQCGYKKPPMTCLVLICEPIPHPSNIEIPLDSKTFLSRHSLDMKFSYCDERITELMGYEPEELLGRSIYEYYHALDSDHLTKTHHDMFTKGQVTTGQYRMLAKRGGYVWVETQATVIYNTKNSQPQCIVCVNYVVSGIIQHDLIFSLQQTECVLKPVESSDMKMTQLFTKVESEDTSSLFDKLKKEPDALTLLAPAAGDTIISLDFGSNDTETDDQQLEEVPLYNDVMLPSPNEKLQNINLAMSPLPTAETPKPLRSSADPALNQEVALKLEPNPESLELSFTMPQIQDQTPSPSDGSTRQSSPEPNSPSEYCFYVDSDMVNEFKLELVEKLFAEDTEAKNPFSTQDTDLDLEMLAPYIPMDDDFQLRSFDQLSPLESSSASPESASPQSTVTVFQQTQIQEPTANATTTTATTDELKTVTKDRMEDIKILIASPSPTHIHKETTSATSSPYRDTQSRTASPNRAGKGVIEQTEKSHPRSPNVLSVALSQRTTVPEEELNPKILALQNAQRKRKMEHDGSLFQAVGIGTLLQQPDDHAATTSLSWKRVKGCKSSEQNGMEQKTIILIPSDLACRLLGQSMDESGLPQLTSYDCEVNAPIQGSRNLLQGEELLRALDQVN
Chain of Transcription factor E2F1 (Homo sapiens) (Q01094 whole entry, looked up): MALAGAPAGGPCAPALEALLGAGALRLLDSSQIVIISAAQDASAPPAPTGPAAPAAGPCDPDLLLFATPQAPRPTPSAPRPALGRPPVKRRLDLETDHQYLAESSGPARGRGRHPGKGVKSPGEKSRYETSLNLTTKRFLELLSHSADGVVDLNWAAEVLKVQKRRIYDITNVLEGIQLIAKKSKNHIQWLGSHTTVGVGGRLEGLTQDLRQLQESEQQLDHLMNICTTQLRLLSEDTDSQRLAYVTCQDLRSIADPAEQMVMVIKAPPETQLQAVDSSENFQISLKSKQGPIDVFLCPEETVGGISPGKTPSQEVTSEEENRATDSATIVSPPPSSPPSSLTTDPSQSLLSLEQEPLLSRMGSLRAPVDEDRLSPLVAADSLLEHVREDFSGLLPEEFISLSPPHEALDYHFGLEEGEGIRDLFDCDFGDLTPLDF

C=C(C)C(=O)OCCC(F)(F)C(F)(F)C(F)(F)C(F)(F)C(F)(C(F)(F)F)C(F)(F)F
inactive: [1] | [2] | [3] | [4] | [6] | [7] | [8] | [9] | [10] | [11] | [12] | [13] | [14] | [15] | [16] | [17] | [18]
active: [5] 13.8 µM

NC(=O)C(F)(F)C(F)(F)C(F)(F)C(F)(F)F
inactive: [1] | [2] | [3] | [4] | [5] | [6] | [7] | [8] | [9] | [10] | [11] | [12] | [13] | [14] | [15] | [16] | [17] | [18]

C=C(C)C(=O)OCC(F)(F)C(F)(F)C(F)(F)C(F)(F)C(F)(F)C(F)(F)C(F)(F)F
inactive: [2] | [19] | [3] | [4] | [6] | [7] | [8] | [9] | [10] | [11] | [12] | [13] | [14] | [15] | [16] | [17] | [20] | [18]
active: [5] 16.2 µM

O=P(O)(O)OCCC(F)(F)C(F)(F)C(F)(F)C(F)(F)C(F)(F)C(F)(F)F
active: [5] 18.3 µM
inactive: [1] | [3] | [4] | [6] | [7] | [8] | [9] | [10] | [11] | [12] | [13] | [14] | [15] | [16] | [17] | [20] | [18]

Nc1ccc(S(=O)(=O)Nc2nccs2)cc1
inactive: [1] | [2] | [3] | [4] | [5] | [6] | [7] | [8] | [9] | [10] | [12] | [13] | [14] | [15] | [17] | [20] | [18]

O=C(O)C(F)(F)C(F)(F)C(F)(F)C(F)(F)C(F)(F)C(F)(F)C(F)(F)C(F)(F)Cl
active: [3] 50 µM and 64.8 µM | [5] 15.4 µM and 21.7 µM | [13] 32.1 µM and 50 µM | [16] 50 µM | [18] 55.5 µM and 66.6 µM
inactive: [1] | [4] | [6] | [7] | [8] | [9] | [10] | [11] | [12] | [14] | [17]

O=C(O)C(F)(F)C(F)(F)C(F)(F)C(F)(F)C(F)(F)C(F)(F)C(F)(F)C(F)(F)C(F)(F)C(F)(F)C(F)(F)C(F)(F)F
inactive: [1] | [3] | [4] | [5] | [6] | [7] | [8] | [9] | [10] | [11] | [12] | [13] | [14] | [15] | [16] | [17] | [20] | [18]
